This note sets out measurements from PubChem BioAssay (Tox21).

Test [1] in a line: qHTS assay to identify small molecule agonists of H2AX (AID 1224845; active means well fitted activation curve with a large enough effect in the signal ratio in the repeat runs, not every such curve was filed as active; the % refers to the signal ratio; further: potency means the concentration at half of the fitted maximal effect). The method, boiled down: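 Wild-type CHO-K1 cells, plated overnight, exposed 3hr at 37C to 15 concentrations (0.76% DMSO final). Lysed, then HTRF anti-pH2AX (S139) cryptate and anti-H2AX-d2 antibodies, 24 hr room temperature; 665/620 nm emission read.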
Test [2] can be described thus: qHTS assay to identify small molecule agonists of the hypoxia (HIF-1) signaling pathway (AID 1224846; active means well fitted activation curve with a large enough effect in the signal ratio in the repeat runs, not every such curve was filed as active; the % refers to the signal ratio). A digest of the protocol: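 HRE-bla ME-180 cells (beta-lactamase reporter under hypoxia response element) were plated at 2,000 cells/well in medium with 0.5% dialyzed FBS, rested 5 hrs, then given compounds in DMSO for 17 hrs at 37C, 5% CO2. Reporter induction was read with CCF4-AM FRET substrate.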
A general note: Quantitative high-throughput screening tests each substance at several concentrations.

Test [3] in a line: qHTS assay to identify small molecule agonists of H2AX - cell viability counter screen (AID 1224847; calls by dose curve; further: top concentration of the series differs between compounds; nearly all actives have a fitted effect of over 30% in size). The method, boiled down:
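Read-out: CellTiter-Glo luminescence, 30 min RT. Cells: wild-type CHO-K1, 1000/well, 10% FBS, plated overnight at 37C. Treatment: 15 concentrations, 3 hr, 37C, 0.76% DMSO.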

A short description of test [4]: qHTS RealTime-Glo MT Cell Viability Assay in HepG2 cells - 24 hour (AID 1224867). Further: nearly all actives have a fitted effect of over 50% in size. A digest of the protocol:
(§1)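 HepG2 cells were seeded at 600 cells/well together with NanoLuc luciferase and a cell-permeant prosubstrate, preincubated 5 h at 37 C/5% CO2, then pin-dosed with compounds in DMSO. Nonlytic luminescence from viable cells was read at each time point.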

Test [5] can be described thus: qHTS RealTime-Glo MT Cell Viability Assay in HEK293 cells - 32 hour (AID 1224868). Further: nearly all actives have a fitted effect of over 50% in size. Further: potency means the concentration at half of the fitted maximal effect. A digest of the protocol:
(§2)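 HEK293 cells were seeded at 600 cells/well together with NanoLuc luciferase and cell-permeant prosubstrate, preincubated 5 h at 37 C/5% CO2, then given compound in DMSO by pintool. Luminescence from viable-cell prosubstrate reduction was read repeatedly over 40 h.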

Test [6] in a line: A CellTox Green Cytotoxicity Assay to monitor cytotoxicity in HEK293 cells - 0 hour (AID 1224869). Further: nearly all actives have a fitted effect of over 50% in size. Further: potency means the concentration at half of the fitted maximal effect. A digest of the protocol:
(§3)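 HEK293 cells premixed with CellTox Green dye were seeded at 600 cells/well and left 5 h at 37 C/5% CO2 before pin transfer of 23 nL compound in DMSO. Fluorescence from dye bound to dead-cell DNA was read during 40 h treatment.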

Test [7] in a line: qHTS RealTime-Glo MT Cell Viability Assay in HepG2 cells - 40 hour (AID 1224870). Further: nearly all actives have a fitted effect of over 50% in size. A digest of the protocol:
(§4)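 HepG2 cells (600/well) mixed with RealTime-Glo MT reagent, settled 5 h at 37 C/5% CO2 before compound addition. Nonlytic NanoLuc luminescence from viable-cell prosubstrate reduction read repeatedly during 40 h treatment at 37 C.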

Test [8] in a line: qHTS RealTime-Glo MT Cell Viability Assay in HEK293 cells - 16 hour (AID 1224872). The method, boiled down:
as §2

The nature of test [9]: qHTS RealTime-Glo MT Cell Viability Assay in HepG2 cells - 8 hour (AID 1224873). Further: nearly all actives have a fitted effect of over 55% in size. A digest of the protocol:
as §4

The nature of test [10]: qHTS RealTime-Glo MT Cell Viability Assay in HEK293 cells - 40 hour (AID 1224874). Further: nearly all actives have a fitted effect of over 50% in size. Further: potency means the concentration at half of the fitted maximal effect. Particulars: RealTime-Glo luminescence; max response: stronger effect = lower value. The method, boiled down:
(§5)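 HEK293 cells mixed with RealTime-Glo reagents (NanoLuc plus cell-permeant prosubstrate) at 600 cells/well, preincubated 5 h at 37 C/5% CO2, then given 23 nL compound in DMSO. Nonlytic luminescence from viable cells was read at 0, 8, 16, 24, 32 and 40 h.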

Test [11] is described as follows: A CellTox Green Cytotoxicity Assay to monitor cytotoxicity in HepG2 cells - 16 hour (AID 1224876). Further: nearly all actives have a fitted effect of over 45% in size. Further: potency means the concentration at half of the fitted maximal effect. The method, boiled down: (§6)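 HepG2 cells were seeded together with the CellTox Green dye at 600 cells/well, left 5 h at 37 C/5% CO2, then given compounds in DMSO. Fluorescence from dye bound to dead-cell DNA was read repeatedly over 40 h of treatment at 37 C.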
The nature of test [12]: qHTS RealTime-Glo MT Cell Viability Assay in HepG2 cells - 32 hour (AID 1224877). Further: nearly all actives have a fitted effect of over 55% in size. The method, boiled down: as §1
Test [13] in a line: qHTS RealTime-Glo MT Cell Viability Assay in HEK293 cells - 0 hour (AID 1224880). Further: top concentration of the series differs between compounds; nearly all actives have a fitted effect of over 45% in size. A digest of the protocol: as §5
A short description of test [14]: A CellTox Green Cytotoxicity Assay to monitor cytotoxicity in HepG2 cells - 24 hour (AID 1224878). Further: nearly all actives have a fitted effect of over 45% in size. Further: potency means the concentration at half of the fitted maximal effect. A digest of the protocol:
as §6

The nature of test [15]: A CellTox Green Cytotoxicity Assay to monitor cytotoxicity in HepG2 cells - 40 hour (AID 1224879). Further: nearly all actives have a fitted effect of over 40% in size. Further: potency means the concentration at half of the fitted maximal effect. A digest of the protocol: as §6
Test [16] can be described thus: qHTS assay to identify small molecule antagonists of the estrogen related receptor (ERR) signaling pathway from Tox21 library (AID 1224848). Further: nearly all actives have a fitted effect of over 50% in size. A digest of the protocol:
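Luminescent reporter read-out (ONE-Glo) from NTP's ERR cell line after 18 h treatment at 37 C with DMSO-dissolved Tox21 compounds; cells pre-plated 6 h beforehand at 2,000 per well.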

A short description of test [17]: qHTS assay to identify small molecule agonists of the estrogen related receptor (ERR) signaling pathway from Tox21 library (AID 1224849; calls by dose curve; further: nearly all actives have a fitted effect of over 15% in size). Particulars: ERR reporter cell line, ONE-Glo luciferase, 18 h. A digest of the protocol: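 ERR reporter cell line (NTP) seeded, rested 6 h at 37 C/5% CO2, then pinned with Tox21 compounds in DMSO. After 18 h at 37 C, ONE-Glo luciferase luminescence was read following 30 min at room temperature.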

Test [18] in a line: A CellTox Green Cytotoxicity Assay to monitor cytotoxicity in HEK293 cells - 24 hour (AID 1224875). Further: nearly all actives have a fitted effect of over 45% in size. A digest of the protocol: as §3
The nature of test [19]: A CellTox Green Cytotoxicity Assay to monitor cytotoxicity in HEK293 cells - 40 hour (AID 1224871). Further: nearly all actives have a fitted effect of over 45% in size. Further: potency means the concentration at half of the fitted maximal effect. A digest of the protocol: as §3

Values joined by “and” are separate entries in the source; they are usually repeats but may differ in a detail not shown here. Equal entries are not always repeated. Unmarked numbers belong to inactive results. Records with an inconclusive call do not appear. Active and inactive are the calls of the source. Unless noted, the call rests on the fitted dose curve; in most records, active means well fitted curve in the direction sought with a large enough effect in the repeat runs; inconclusive means weak or mixed curves; inactive means no such curve, though single readings can be large; an effect the other way counts as inactive or inconclusive.
On the % scale 0 is the no-effect control and ±100 the full control effect.

For the compound `CN(C)N`, the Potency entry in [1], in test [3], in [4], in test [5], in test [6] and in test [7] was “inactive” in each case. Also, the Potency entry in [8], in test [9] and in test [12] was “inactive” in each case. The compound was called inactive in [2] and in [13]. In addition, the max response in [10] was 6.16%. In addition, the Potency in test [11] was 54.9 µM (active).

`CC(C)CCON=O`: the Potency result in test [1], in [3], in test [5], in test [6], in test [7] and in test [8] was “inactive” in each case. In addition, the Potency result in test [9], in test [11], in test [12], in [14] and in test [15] was “inactive” throughout. The call in test [2] and in [13] was inactive. Also, the max response in [10] was 0.253%.

On to `CCOC(C(=O)OCCN(C)C)(c1ccccc1)c1ccccc1`, for which the Potency entry in test [1], in test [16], in [4], in [5], in test [6] and in [7] was “inactive” each time. For the same compound, the Potency entry in test [8], in [9], in test [18], in [11], in test [12] and in test [14] was “inactive” throughout. Besides, the Potency result in test [15] is “inactive”. The compound was called inactive in test [2] and in [13]. Besides, the activity change, positive = activation in test [17] (at 42.5 µM (top of the series)) was -1.78%. Moreover, in test [10], the max response was -21.4%.

Regarding `C[C@H](N)[C@H](O)c1ccc(O)c(O)c1`, the Potency entry in [3], in test [16], in [4], in test [5], in test [7] and in [8] was “inactive” throughout. Besides, the Potency entry in [9] and in [12] was “inactive” each time. The Potency in [6] was 16.9 µM (active); in test [19], 10.7 µM (active); in test [11], 23.9 µM (active); in test [14], 23.9 µM (active); in [15] it was 23.9 µM (active). Also, in test [10], the max response was -2.61%. Moreover, in [13], the compound was called inactive.

Turning to `O=C(CCl)CCl`, the Potency in test [1] is 104 µM (active); in test [5], 18 µM (active) and 19.5 µM (active); in [19], 21.9 µM (active); in test [10], 18 µM (active) and 21.9 µM (active); in test [14], 22.7 µM (active). For the same compound, the Potency result in [4], in test [6], in test [7], in test [9], in test [18] and in test [11] was “inactive” each time. For the same compound, the Potency entry in test [12] was “inactive”. In addition, the outcome in test [13] was inactive.

Consider `CCCC1CCCCN1` (configuration not stated), for which the Potency result in test [1], in [3], in [5], in test [6], in [7] and in [19] was “inactive” in each case. Besides, the Potency entry in test [8], in [9], in [11], in [12], in test [14] and in test [15] was “inactive” in each case. Also, the result in [2] and in test [13] was inactive. Also, the max response in test [10] is 5.87%.

Regarding `CCCCCCCCCCCCN(C)C`, the Potency result in test [1], in test [16], in test [4], in [5], in test [7] and in [19] was “inactive” each time. The Potency result in test [8], in [9], in test [11], in [12] and in test [14] was “inactive” in each case. Also, the outcome in test [2] and in test [13] was inactive. The activity change, positive = activation in test [17] (at 92.4 µM (top of the series)) was 3.27%. Moreover, in test [10], the max response was -4.6%.
